Experiments:
[1] = test system: Madurella mycetomatis MM55; settings: 7 days
[2] = test system: Madurella mycetomatis MM55; assay: IC90; higher = less potent; settings: 7 days
[3] = test system: Madurella mycetomatis MM55; assay: percent growth relative to solvent control; higher = less inhibition, active = 20 or less; settings: 100 µM; 7 days

Compound | IC50 [1] [µM] | IC90 [2] [µM] | percent growth [3]
Cc1nc(-c2ccccn2)nc(N(C)CCc2ccccc2)c1Cl | 9.25 | 17.8 | 2.82% (active)
CC(C)(C)n1nc(Cc2ccc(F)c(Cl)c2)c2c(N)ncnc21 | 62 | 93 | 1.18% (active)
OCc1ccc(-c2cncc(Nc3cccc(Cl)c3)c2)cc1 | 63.6 | 98.2 | 7.76% (active)
CNCCC(Oc1ccc(C(F)(F)F)cc1)c1ccccc1 (configuration not stated) | 10.1 | 18.6 | 1.78% (active)
CN1CCCN(C(c2ccccc2)c2ccc(Cl)cc2)CC1 (configuration not stated) | 10.2 | 18.6 | 2.74% (active)
O=C(c1ccc(F)cc1)N(CCNc1ccccc1)c1ccccc1 | 66.8 | 100 | 6.35% (active)
COc1ccc(C2=NN(C3CCCCCC3)C(=O)[C@@H]3CC=CC[C@H]23)cc1OCCCCOc1ccc(-c2nn[nH]n2)cc1 | 18.6 | 53.5 | -1.09% (active)
O[C@@H](c1cc(C(F)(F)F)nc2c(C(F)(F)F)cccc12)[C@H]1CCCCN1 | 38.8 | 71.5 | -1.36% (active)
CC(C)n1nc(-c2cc3c(Cl)cccc3[nH]2)c2c(N)ncnc21 | 52.5 | 89 | -3.21% (active)
COc1ccc(C(=N)N)cc1-c1cn(-c2ccc(C(=N)N)cc2)nn1 | 56.6 | 89.2 | -3.41% (active)
COc1ccc(CN2CCOc3ccc(C(C)(O)CN(C)C)cc3C2)cc1C (configuration not stated) | 60.6 | 93.5 | 2.42% (active)
O=C(Nc1ccc(N2CCNCC2)cc1)c1ccn2ncc(-c3cccc(Cl)c3)c2n1 | 2.95 | 4.9 | 8.12% (active)
Cc1nc(-c2cccc(NCc3ccccc3)c2)[nH]c1C | 64 | 93.6 | 1.75% (active)
O=C1COCc2ccc(Br)cc2N1Cc1ccc(C(F)(F)F)cc1 | 45 | 95.4 | 9.1% (active)
Cc1[nH]c2ccccc2c1C(c1cccs1)N1CCN(C)CC1 (configuration not stated) | 12.7 | 47 | 4.92% (active)
Oc1c(I)cc(I)c2cccnc12 | 2.55 | 4.65 | -2.46% (active)
COc1cc2ncnc(NC3CCN(Cc4ccccc4)CC3)c2cc1OC | 66.6 | 92.3 | -1.64% (active)
Cc1ccc2c(c1C)NC(=O)C21NN=C(c2ccccc2)S1 (configuration not stated) | 37.9 | 61.2 | 4.4% (active)
CCOc1ccc(-c2nc(CNCCc3ccc(F)cc3)cs2)cc1 | 10.4 | 19.6 | 3.57% (active)
CN1CCC(c2cc(-c3ccncc3)c(-c3ccc(F)cc3)[nH]2)CC1 | 56.4 | 91.6 | 1.72% (active)
CC(C)(C)c1ccc(N[C@@H]2CCCC[C@H]2NC(=O)c2ccco2)cc1 | 53 | 89.7 | -1.4% (active)
Cc1nn(C(=O)Nc2cccc(C(F)(F)F)c2)c(C)c1Sc1ncccn1 | 68.5 | 94 | 1.34% (active)
CNC(=O)c1nn(C)c2c1C(C)(C)Cc1cnc(Nc3ccc(N4CCN(C)CC4)cc3)nc1-2 | 10.7 | 21.5 | 0.489% (active)
COc1cc(NC(C)CCCN)c2ncccc2c1 (configuration not stated) | 64.5 | 92.8 | 0.211% (active)
Cn1c(=O)c2c(S(C)(=O)=O)snc2n(C)c1=O | 60 | 91.5 | -0.615% (active)

Compound | IC50 [1] [µM] | IC90 [2] [µM] | percent growth [3]
CCc1ccc(S(=O)(=O)Nc2cc(CN3CCN(CCC(C)C)CC3)ccc2C)cc1 | 59.9 | 91.5 | -0.809% (active)
CC(c1cc(Cl)cc(Cl)c1)N(C)c1ncc2c(N)nc(N)nc2n1 (configuration not stated) | 46.5 | 90.7 | 5.31% (active)
O=C(c1ccc(NCCO)cc1)C1C[C@H]1c1ccc(Cl)cc1 (some centres not stated) | 12.2 | 38 | 4.06% (active)
c1ccc(Oc2ccc(-c3cc(C4CCOCC4)[nH]n3)cc2)cc1 | 35.6 | 57 | 4.02% (active)
Clc1ccc(Cl)c(CO[C@H]2CCCC[C@@H]2n2ccnc2)c1 | 14.2 | 67.5 | 1.03% (active)
Cc1ccccc1CN1CCC(O)(c2ccc(Cl)c(C(F)(F)F)c2)CC1 | 35.5 | 56.3 | 1.71% (active)
Cc1cc(C)n(-c2ccc(NC(=O)C3CCN(Cc4cnc(C)s4)CC3)cc2)n1 | 48.8 | 92.5 | 1.64% (active)
COc1ccc(CCN2CCC(NCc3cccc(N(C)C)c3)CC2)cc1 | 24.5 | 51.7 | -0.197% (active)
COc1cncc(-c2cncc(N3CCN(c4ccncc4)CC3)n2)c1 | 28.2 | 52.1 | -0.286% (active)
c1ccc(Oc2ccc(-c3cc(N4CCOCC4)[nH]n3)cc2)cc1 | 56.9 | 95.2 | 5.11% (active)
CN1CCC(NCc2cccc(-c3ccc(S(=O)(=O)NCc4ccccc4)cc3)c2)CC1 | 40.8 | 92 | 3.47% (active)
Cc1cc(NCC(C)C)c2n[nH]c(-c3ccccc3)c2n1 | 52.5 | 89.3 | -1.5% (active)
c1ccc(C[C@@H]2CN(c3nccc(Oc4ccc(-n5ccnc5)cc4)n3)CCN2)cc1 | 58.9 | 91.2 | -0.802% (active)
CN1CCN(CCCOc2ncc(Nc3ncc(-c4ccc(C(F)(F)F)c(F)c4)nc3C(N)=O)cn2)CC1 | 25.7 | 85.2 | -0.0728% (active)
CC(C)=CCC/C(C)=C\CNCCNC1C2CC3CC(C2)CC1C3 (configuration not stated) | 10.2 | 19.8 | 2.78% (active)
C[C@@H]1[C@H](O)[C@@H](C)/C=C/C=C/C=C/C=C/C=C/C=C/C=C/[C@H](O[C@@H]2O[C@H](C)[C@@H](O)[C@H](N)[C@@H]2O)C[C@@H]2O[C@](O)(C[C@@H](O)C[C@@H](O)[C@H](O)CC[C@@H](O)C[C@@H](O)CC(=O)O[C@H]1C)C[C@H](O)[C@H]2C(=O)O | 9.7 | 20.1 | 7.03% (active)
COc1ccccc1OCCCCn1c(C2CC2)nc2ccccc21 | 52.1 | 92.7 | 2.84% (active)
Cc1cccc(-c2nc(Nc3ccncn3)c3sccc3n2)n1 | 35.2 | 88.1 | 1.77% (active)
Cc1cccc(Cn2ccc(NC(=O)c3ccc4c(c3)OCO4)n2)c1 | 60.1 | 90.7 | -0.936% (active)
CC(C)(C(=O)Nc1ccc(F)cc1)n1cc(-c2ccccc2F)cn1 | 56.2 | 96.1 | 6.9% (active)
COc1cccc(-n2nnnc2S(C)(=O)=O)c1 | 59.9 | 92.6 | 1.2% (active)
COc1ccc(-c2onc(C(F)(F)F)c2-c2ccc(Cl)cc2)c(O)c1 | 8.8 | 16.8 | 3.39% (active)
O=C(Nc1ccc(N2CCNCC2)nc1)c1oc(-c2ccccc2)nc1C(F)(F)F | 37.9 | 85.3 | -3.61% (active)
O=C(Nc1ccc(C(F)(F)F)c(C(F)(F)F)c1)c1cc(Cl)ccc1O | 1.45 | 3.8 | -2.39% (active)
Cc1nnc(NCc2cccc(Cl)c2)c2ccccc12 | 29.1 | 62.8 | -0.336% (active)

Compound | IC50 [1] [µM] | IC90 [2] [µM] | percent growth [3]
CNc1nnc(Sc2cnn(-c3ccccc3)c(=O)c2Cl)s1 | 54.9 | 90.8 | -0.261% (active)
O=C(NC1CC1)c1ccc(N2CCOc3ccc(Cl)cc32)s1 | 34.5 | 51.8 | -2.78% (active)
c1ccc(Oc2ccc(-c3cc(N4CCNCC4)[nH]n3)cc2)cc1 | 35.1 | 81.3 | 0.718% (active)
NCC(c1cccs1)S(=O)(=O)c1ccccc1 (configuration not stated) | 53.9 | 91.8 | 1.47% (active)
COc1cc(CN2CCC3(C=Cc4ccccc43)CC2)cc2c1OCO2 | 28 | 91.5 | 4.12% (active)
CC(Oc1ccccc1)C(=O)Nc1nc(-c2ccccn2)cs1 (configuration not stated) | 10.1 | 18.5 | 1.36% (active)
Cc1ccc2nc(C)c(-c3ccn(Cc4ccccc4)n3)n2c1 | 39.8 | 90.8 | 2.95% (active)
FC(F)(F)c1cc(NCCc2ccccc2)nc(-c2ccccn2)n1 | 55.5 | 91.1 | -0.699% (active)
NCCN(C(=O)c1ccc(Cl)cc1Cl)c1ccc(OCc2ccc(Cl)cc2)cc1 | 10.5 | 17.9 | 4.52% (active)
O=C(c1cc2ccccc2o1)N1CCN(Cc2ccc3c(c2)OCO3)CC1 | 45.1 | 87.5 | 3.51% (active)
Nc1nc2ccc(-c3cncc(Oc4ccc(F)cc4)c3)cc2[nH]1 | 40.7 | 85.8 | -2.72% (active)
N=C(N)Nc1ccc(-c2ccc(-c3ccc(N=C(N)N)c(Cl)c3)o2)cc1Cl | 61.6 | 88.5 | -8.11% (active)
Cc1ccc2[nH]c(C3CCCNC3)c(-c3ccncc3)c2c1 (configuration not stated) | 52.1 | 89.4 | 0.356% (active)
CC1=Nc2ccc(Cl)cc2C(O)(c2ccc(C)cc2)N1CCN1CCCCC1 (configuration not stated) | 49.3 | 92.3 | 2.85% (active)
O=C(NC1CCN(c2ccnc3ccccc23)C1)c1cccc(C(F)(F)F)c1 (configuration not stated) | 61.6 | 94.8 | 3.94% (active)
O=C1N(Cc2cc3ccccc3s2)CC2CN(Cc3ccccc3)CCN12 (configuration not stated) | 57.6 | 91.8 | 0.636% (active)
C[C@H](c1ccc2c(c1)CCCC2)N(C)c1ncc2c(N)nc(N)nc2n1 | 63.7 | 91 | -2.94% (active)
O=C(c1ccco1)N(CCCn1ccnc1)c1nc2c(Cl)cccc2s1 | 59.1 | 94 | 3.24% (active)
c1ccc(-c2nc(NC3CCCCC3)cc(C3CC3)n2)nc1 | 10.3 | 18.8 | 2.69% (active)
c1csc(-c2cnc3sc(NCC4CCOCC4)nn23)c1 | 62.6 | 95.5 | 4.52% (active)
CCCCc1ccc(C(=O)Nc2nccc3ccccc23)nc1 | 54.6 | 86 | -1.16% (active)
c1cncc(NCc2ccc(-c3cc4ccncc4cc3OC3CCNCC3)s2)c1 | 53.9 | 88.5 | -3.08% (active)
Cc1cc(C)nc(-n2nc(C)cc2Nc2ccccc2)n1 | 58.1 | 91.3 | -0.531% (active)
CCOC(=O)c1c(NC(=O)c2c(F)c(F)c(F)c(F)c2F)sc(C(N)=O)c1C | 60.5 | 92.8 | 1.26% (active)

Reference: the supplement of paper PMC5940239
